Screens deposited in PubChem BioAssay by several laboratories.
This is a sample that favours compounds with a hit; in the whole collection about 2.8% have one here.
CF NFkB block: blocks PAF-induced NF-kB reporter in cystic fibrosis cells. AID 588850. actives 0.86% (n = 360,000). inhibition, % at 5 µM. KKLEB NF-kB-GFP reporter, GFP fluorescence overnight;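 active = at least 50% inhibition at 5 µM, scaled per plate between neutral and stimulator controls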;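 also: PAF is a Pseudomonas aeruginosa culture filtrate used as stimulus; plate controls were PAF-stimulated DMSO wells for no effect and unstimulated DMSO wells for full effect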
MITF TRPM1 inh: inhibitors of MITF-driven TRPM1 promoter in melanoma cells; SK-MEL-5 TRPM1 promoter luciferase, 24 h; inhibition, % at 12.5 µM; actives 0.83% (n = 330,000);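 active = mean inhibition across replicates of 60% or more, whatever share of single replicates reaches that level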
Peg3 promoter: Peg3 promoter activity inhibition | HeLa PEG-Prom luciferase reporter, luminescence, overnight | inhibition, % at 20 µM | actives 1.7% (n = 360,000);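 active = inhibition of at least 50% at 20 µM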
HIF-2a inh: inhibitors of HIF-2a. actives 0.72% (n = 360,000). inhibition, % at 18.8 µM. AID 624352. 786-0 RCC cells HIF-2a reporter, luciferase luminescence, overnight;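 active = inhibition of the luminescence signal of 40% or more relative to plate controls, in a single-dose primary screen at 18.75 µM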
B2AR ag: human beta-2 adrenergic receptor agonism by FAP; P07550; Am2.2-beta2AR cells, FAP receptor internalization, flow cytometry; response, % (concentration not given with the values); actives 0.43% (n = 340,000); AID 504454;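 active = response above a set limit, near 3 SD of response in nonfluorescent compounds, cut at about 42% in these data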
Target sequence (P07550 whole entry, looked up): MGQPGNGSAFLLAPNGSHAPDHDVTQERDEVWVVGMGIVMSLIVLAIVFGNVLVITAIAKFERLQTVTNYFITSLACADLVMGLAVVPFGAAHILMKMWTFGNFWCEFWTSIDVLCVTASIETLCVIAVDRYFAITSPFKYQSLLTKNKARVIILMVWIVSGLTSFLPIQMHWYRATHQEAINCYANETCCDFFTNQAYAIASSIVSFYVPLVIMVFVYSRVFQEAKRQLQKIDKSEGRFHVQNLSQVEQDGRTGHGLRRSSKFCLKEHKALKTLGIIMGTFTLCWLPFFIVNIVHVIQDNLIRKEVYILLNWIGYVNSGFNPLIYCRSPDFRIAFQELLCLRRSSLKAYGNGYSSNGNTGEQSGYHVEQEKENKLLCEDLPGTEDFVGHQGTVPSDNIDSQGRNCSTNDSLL
KKLEB cytotox: counter-screen for CF NF-kB inhibitors: cytotoxicity. KKLEB CF airway cells viability, ATPlite luminescence, overnight; stronger effect = lower value; cells stimulated with P. aeruginosa culture filtrate. activity change (cytotoxicity), % at 5 µM. actives 0.36% (n = 360,000). AID 602141;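 active = corrected activity change at or below -50% at 5 µM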
Beta2AR ag CP1: agonists of human beta-2 adrenergic receptor | shares compounds with B2AR ag | Am2.2-beta2AR cells, FAP surface receptor, flow cytometry; stronger effect = lower value | percent response (surface receptor), % at 10 µM | actives 25% (n = 1,100) | AID 540358;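 active = surface receptor percent response at or below 58%, roughly 3 SD from nonfluorescent compounds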
B2AR FAP counter: fluorescence artifact in beta-2AR agonist FAP counterscreen | 1,100 tested, under 10 active | Am2.2 cells, FAP fluorogen flow cytometry; stronger effect = lower value | shares compounds with B2AR ag | AID 588765 | calls only at 10 µM;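 active = percent response below a set limit in fluorescence channel 1 and below 50% in channel 8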
Starred values were filed as active, the others as inactive; i = inactive; . = no result shown.

SMILES	CF NFkB block	MITF TRPM1 inh	Peg3 promoter	HIF-2a inh	B2AR ag	KKLEB cytotox	Beta2AR ag CP1	B2AR FAP counter
Cc1cc(S(=O)(=O)N2CCCC2)ccc1OCC(=O)Nc1ccccc1	-4	9	-3	9	7	10	104	i
CC1=C(C(=O)Nc2ccc(C)cc2C)C(c2cccc(Cl)c2)n2nc(C(=O)OC(C)C)nc2N1 (stereo not drawn)	-3	5	40	11	0	3	.	.
Cc1cc(S(=O)(=O)N2CCOCC2)ccc1OCC(=O)Nc1ccccc1C(F)(F)F	-6	11	2	7	-1	0	97	i
CC(C)NS(=O)(=O)c1ccc(OCC(=O)Nc2ccc3c(c2)OCO3)c(Cl)c1	5	-14	-9	-16	7	-5	.	.
CCc1ccc(CNC(=O)c2ccc(NC(=O)C3=CSCCO3)cc2)cc1	7	-43	-58	-56	102*	5	27*	i
CCOc1ccc(-c2cc(C(=O)N3CCN(C)CC3)c3ccccc3n2)cc1	13	-70	-167	-197	9	-21	.	.
Cc1cccc(Nc2n[nH]c(C)c2[N+](=O)[O-])c1	-9	-72	-333	-251	64*	5	114	i
CSc1ccc(Cn2c(C)c(C(=O)NCc3ccco3)sc2=O)cc1	-11	.	0	-11	.	-1	.	.
COCCN=C1N[C@@H](c2ccccc2)C(C(=O)OC)=C(C)N1Cc1ccccc1	-2	-7	-13	8	2	14	.	.
COc1cc(NC(=O)c2ccnc(N)c2)cc(C(=O)Nc2cccc(C(F)(F)F)c2)c1	-2	-25	-51	-113	8	10	.	.
COc1cc(NS(=O)(=O)c2ccc(NC(C)=O)cc2)nc(OC)n1	10	12	8	5	1	-14	.	.
Cc1ccc(S(=O)(=O)N(C)CC(=O)N2CCN(c3ccccn3)CC2)cc1	7	2	13	11	99*	0	16*	i
Cc1ccc(NC(=O)CN(C)C(=O)COC(=O)COc2cc(C)cc(C)c2)cc1	-10	.	0	1	.	-2	.	.
CCc1nc2ccc(C(=O)Nc3cccc(OC)c3)cn2c1N(C)CCCc1ccccc1	30	.	2	-16	.	-18	.	.
CC(=O)Nc1ccc(S(=O)(=O)N2CCC(Oc3ccc(-n4cnnn4)cc3)CC2)cc1	-7	12	15	6	88*	-4	12*	i
CCc1nc2c(OCc3ccc(C(F)(F)F)cc3)cccn2c1N(C)C(=O)C1CC1	-9	.	14	-2	.	4	.	.
CN(C(=O)c1ccc(NC(=O)Cc2cccc(NC(=O)C3CCN(C(=O)C4CCC4)CC3)c2)cc1)C1CC1	-4	-8	-37	1	-8	4	113	i
Cc1ncc(CO)c2cc(S(=O)(=O)c3ccc(F)cc3)c(=O)oc12	15	-1	-1	9	10	-21	.	.
Cc1c(Cl)cccc1N1C(=O)C(N2C(=O)c3cccc([N+](=O)[O-])c3C2=O)C1c1cccs1 (stereo not drawn)	0	-14	30	23	52*	-13	96	i
CC(C)C[C@H]1CN([C@@H](Cc2ccc(O)cc2)CN2CCC[C@@H]2CN2C(=S)NC[C@@H]2Cc2ccccc2)C(=S)N1CCc1ccccc1	9	.	19	-15	.	-24	.	.
CCCCn1nnnc1C1(C)CCC(=O)N1CC1CCCCC1 (stereo not drawn)	.	.	.	-6	.	.	.	.
OC(CNC1Cc2ccccc2C1)c1ccccc1 (stereo not drawn)	-1	-18	-11	11	-10	-12	123	i
COc1cc(NC(=O)c2ccc3c(c2)OCO3)ccc1NC(=O)c1ccco1	-18	-21	-62	-77	-1	12	112	i
O=C(Nc1ncccn1)c1cc([N+](=O)[O-])cc([N+](=O)[O-])c1	26	-3	7	16	4	-12	.	.
CN(C(=S)NC(=O)c1ccc(Cl)cc1)C1CCCCC1	9	-12	-108	-121	-6	5	.	.
SMILES	CF NFkB block	MITF TRPM1 inh	Peg3 promoter	HIF-2a inh	B2AR ag	KKLEB cytotox	Beta2AR ag CP1	B2AR FAP counter
CC(CCl)n1c(=O)c2ccccc2n1C(=O)c1ccccc1 (stereo not drawn)	.	.	.	26	.	.	.	.
O=C1CCC(=O)N1c1nc2nc(-c3ccccc3)cc(=O)n2[nH]1	13	0	20	12	43*	-4	120	i
CCOC(=O)C1(C)CCCCCN1C(=O)c1ccc(Cl)nc1 (stereo not drawn)	-1	.	-1	-1	.	10	.	.
CC(C)(C)C(=O)CC1(O)C(=O)N(Cc2ccc(Cl)cc2)c2ccccc21 (stereo not drawn)	6	13	25	17	54*	-8	110	i
CCc1ccc(OCC(=O)Nc2ccc(-c3nc4ccccc4o3)c(O)c2)cc1	32	-16	-104	2	93*	-20	1.1*	i
CNc1nc(N/N=C/c2cc([N+](=O)[O-])ccc2F)nc(Nc2ccccc2)n1	39	7	20	38	27	-16	.	.
Cc1cccc(S(=O)(=O)Nc2ccc(-c3cn4ccccc4n3)cc2)c1	-8	-2	-112	-58	79*	-15	131	i
COC(=O)C(Nc1ccccc1Cl)(c1cc(C)c(O)c(C)c1)C(F)(F)F (stereo not drawn)	-1	27	27	6	5	12	.	.
COc1ccc(C(CCNC(C)c2ccccc2)c2ccc(F)cc2)cc1 (stereo not drawn)	-6	70*	107*	-17	42*	0	99	i
COc1ccc(CCN2CC(C(=O)OCC(=O)N(C)CC(=O)Nc3ccccc3Cl)CC2=O)cc1OC (stereo not drawn)	8	2	-8	8	7	6	.	.
Cc1ccc2c(=O)[nH]c(Nc3nc(C)cc(-c4ccccc4)n3)nc2c1	-5	12	-6	-18	-3	-9	.	.
Cn1c(SCC(=O)NCC2CCCO2)ncc(C(=O)Nc2ccc(F)cc2)c1=O (stereo not drawn)	13	47	-3	-28	46*	7	98	i
COc1ccc(-c2nc3c4ccccc4ccn3c2CN2CCOCC2)cc1OC	7	-42	-297	-258	53*	-19	41*	i
Cc1cccc(NC(=O)N2CCC(C(=O)c3ccc(F)cc3)CC2)c1	12	5	9	-7	75*	-5	105	i
COc1ccc(NC(=O)NC2CCCc3ccccc32)cc1OC (stereo not drawn)	4	1	11	18	17	6	.	.
CCN(CC)/C(=N/S(=O)(=O)c1ccc(C)cc1)c1ccccc1	4	3	7	10	78*	3	110	i
Cc1cc(S(=O)(=O)N2CCOCC2)ccc1OCC(=O)Nc1ccc(F)cc1F	-9	-1	0	10	1	5	105	i
